Inconclusive results are not listed. A call without a number means that no potency is given here. Active and inactive are the calls of the source. Calls come from the whole dose curve; as a rule, active = well fitted curve in the direction sought with a large enough effect; inconclusive = small, poorly fitted or top-dose-only effect, or another doubt; inactive = no such curve, though single readings can be large; an effect the other way counts as inactive or inconclusive.
Experiments:
[1] = qHTS of pediatric cancer cell lines to identify multiple opportunities for drug repurposing: Primary screen for TC32 cells (AID 1347089); note: nearly all actives have a fitted effect of over 60% in size
Procedure, shortened: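 TC32 cells, 500-1,000/well in growth medium, compound-treated 48 h at 37 °C; viability from CellTiter-Glo luminescence. Primary screen: MIPE 11-point (0.78 nM–46 µM final), NPC 8-point (0.59 nM–46 µM final); confirmatory at 11-point dilutions.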

[2] = qHTS of pediatric cancer cell lines to identify multiple opportunities for drug repurposing: Primary screen for DAOY cells (AID 1347090); note: nearly all actives have a fitted effect of over 55% in size; note: potency is the fitted concentration of half-maximal effect
Procedure, shortened: (§1)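 Cell viability, CellTiter-Glo luminescence; 500-1,000 cells/well, 8- or 11-point titration, 48 h compound exposure at 37 degrees C, 5% CO2. Controls: DMSO neutral, bortezomib 2.3 µM final as positive.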

[3] = qHTS of pediatric cancer cell lines to identify multiple opportunities for drug repurposing: Primary screen for A673 cells (AID 1347092); note: nearly all actives have a fitted effect of over 45% in size; note: potency is the fitted concentration of half-maximal effect
Procedure, shortened: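 A673 cells (500-1,000 cells/well) were treated 48 hours at 37 degrees C with compounds at 11-point (0.78 nM to 46 µM) or 8-point (0.59 nM to 46 µM) dilutions. Viability read by CellTiter-Glo luminescence; concentration-response curves fitted.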

[4] = qHTS of pediatric cancer cell lines to identify multiple opportunities for drug repurposing: Primary screen for BT-37 cells (AID 1347094); note: potency is the fitted concentration of half-maximal effect
Procedure, shortened: (§2)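 Phenotypic viability qHTS, 48 h compound exposure, CellTiter-Glo luminescence read-out; multi-concentration dosing so that potency and efficacy derive directly from the primary screen's curves.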

[5] = qHTS of pediatric cancer cell lines to identify multiple opportunities for drug repurposing: Primary screen for NB-EBc1 cells (AID 1347095)
Procedure, shortened: as §2

[6] = qHTS of pediatric cancer cell lines to identify multiple opportunities for drug repurposing: Primary screen for U-2 OS cells (AID 1347096); note: nearly all actives have a fitted effect of over 50% in size
Procedure, shortened: (§3)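 Cells (500-1,000/well) rested 5 h, then received compounds for 48 h; metabolically active cells were measured by CellTiter-Glo luminescence. Final concentrations spanned up to 46 µM (MIPE, 11-point) or 0.59 nM-46 µM (NPC, 8-point) in primary screens, 11-point in follow-ups.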

[7] = qHTS of pediatric cancer cell lines to identify multiple opportunities for drug repurposing: Primary screen for Saos-2 cells (AID 1347097); note: nearly all actives have a fitted effect of over 40% in size; note: potency is the fitted concentration of half-maximal effect
Procedure, shortened: as §2

[8] = qHTS of pediatric cancer cell lines to identify multiple opportunities for drug repurposing: Primary screen for SK-N-SH cells (AID 1347098); note: nearly all actives have a fitted effect of over 65% in size; note: potency is the fitted concentration of half-maximal effect
Procedure, shortened: as §3

[9] = qHTS of pediatric cancer cell lines to identify multiple opportunities for drug repurposing: Primary screen for NB1643 cells (AID 1347099); note: nearly all actives have a fitted effect of over 50% in size; note: potency is the fitted concentration of half-maximal effect
Procedure, shortened: as §2

[10] = qHTS of pediatric cancer cell lines to identify multiple opportunities for drug repurposing: Primary screen for LAN-5 cells (AID 1347100); note: potency is the fitted concentration of half-maximal effect
Procedure, shortened: as §3

[11] = qHTS of pediatric cancer cell lines to identify multiple opportunities for drug repurposing: Primary screen for BT-12 cells (AID 1347101); note: nearly all actives have a fitted effect of over 25% in size; note: potency is the fitted concentration of half-maximal effect
Procedure, shortened: as §3

[12] = qHTS of pediatric cancer cell lines to identify multiple opportunities for drug repurposing: Primary screen for Rh18 cells (AID 1347102); note: nearly all actives have a fitted effect of over 65% in size; note: potency is the fitted concentration of half-maximal effect
Procedure, shortened: as §3

[13] = qHTS of pediatric cancer cell lines to identify multiple opportunities for drug repurposing: Primary screen for OHS-50 cells (AID 1347103); note: nearly all actives have a fitted effect of over 40% in size; note: potency is the fitted concentration of half-maximal effect
Procedure, shortened: as §3

[14] = qHTS of pediatric cancer cell lines to identify multiple opportunities for drug repurposing: Primary screen for RD cells (AID 1347104); note: nearly all actives have a fitted effect of over 55% in size; note: potency is the fitted concentration of half-maximal effect
Procedure, shortened: as §2

[15] = qHTS of pediatric cancer cell lines to identify multiple opportunities for drug repurposing: Primary screen for MG 63 (6-TG R) cells (AID 1347105); note: nearly all actives have a fitted effect of over 50% in size; note: potency is the fitted concentration of half-maximal effect
Procedure, shortened: as §2

[16] = qHTS of pediatric cancer cell lines to identify multiple opportunities for drug repurposing: Primary screen for control Hh wild type fibroblast cells (AID 1347106); note: nearly all actives have a fitted effect of over 55% in size; note: potency is the fitted concentration of half-maximal effect
Procedure, shortened: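 Viability after 48 h compound treatment at 37C, 500-1,000 cells/well, read as ATP luminescence with CellTiter-Glo. Primary screens used 11-point (MIPE, 0.78 nM-46 µM) or 8-point (NPC, 0.59 nM-46 µM) final concentrations; follow-up screens used 11-point dilutions.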

[17] = qHTS of pediatric cancer cell lines to identify multiple opportunities for drug repurposing: Primary screen for Rh30 cells (AID 1347107); note: series mostly up to about 46 µM; nearly all actives have a fitted effect of over 75% in size
Procedure, shortened: as §3

[18] = qHTS of pediatric cancer cell lines to identify multiple opportunities for drug repurposing: Primary screen for Rh41 cells (AID 1347108); note: nearly all actives have a fitted effect of over 70% in size; note: potency is the fitted concentration of half-maximal effect
Procedure, shortened: as §2

[19] = qHTS of pediatric cancer cell lines to identify multiple opportunities for drug repurposing: Primary screen for SK-N-MC cells (AID 1347093); note: potency is the fitted concentration of half-maximal effect
Procedure, shortened: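 Metabolically active cells were quantified by ATP-dependent luminescence (CellTiter-Glo, 15 min at room temperature) following 48 h treatment. Cells had been plated at 500-1,000 per well and settled for 5 h beforehand.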

[20] = qHTS of pediatric cancer cell lines to identify multiple opportunities for drug repurposing: Primary screen for SJ-GBM2 cells (AID 1347091); note: potency is the fitted concentration of half-maximal effect
Procedure, shortened: as §1

SMILES | Potency [1] | Potency [2] | Potency [3] | Potency [4] | Potency [5] | Potency [6] | Potency [7] | Potency [8] | Potency [9] | Potency [10] | Potency [11] | Potency [12] | Potency [13] | Potency [14] | Potency [15] | Potency [16] | Potency [17] | Potency [18] | Potency [19] | Potency [20]
CN1C(=O)CN=C(c2ccccc2)c2cc([N+](=O)[O-])ccc21 | inactive | inactive | inactive | inactive | inactive | inactive | inactive | inactive | inactive | inactive | inactive | inactive | inactive | inactive | inactive | inactive | inactive | inactive | – | –
CC1Sc2c(C(=O)O)c(=O)c3cc(F)c(N4CCNCC4)cc3n21 (stereo unspecified) | inactive | inactive | – | inactive | inactive | inactive | inactive | inactive | – | inactive | inactive | inactive | inactive | inactive | inactive | inactive | inactive | inactive | – | –
COc1cc(C[C@@H](C)N)c(OC)cc1C | inactive | inactive | inactive | – | – | inactive | inactive | inactive | inactive | inactive | – | inactive | – | inactive | inactive | inactive | inactive | inactive | inactive | –
c1ccc2c(c1)Sc1ccccc1N2CC1CN2CCC1CC2 (stereo unspecified) | – | – | 13.3 µM (active) | 27.6 µM (active) | inactive | – | 26.6 µM (active) | 27.3 µM (active) | 23.7 µM (active) | – | 15.5 µM (active) | 23.7 µM (active) | 19.5 µM (active) | 15 µM (active) | 21.1 µM (active) | 23.7 µM (active) | – | – | – | –
Nc1ccc(Cl)cc1C(=O)c1ccccc1F | – | inactive | – | inactive | – | inactive | – | – | inactive | inactive | inactive | inactive | – | inactive | – | inactive | inactive | inactive | – | inactive
CNC(C)Cc1ccc2c(c1)OCO2 (stereo unspecified) | – | 47.4 µM (active) | – | inactive | inactive | inactive | – | inactive | inactive | inactive | inactive | inactive | inactive | – | – | inactive | inactive | – | – | inactive
CC#C[C@]1(O)CC[C@H]2[C@@H]3C[C@H](C)C4=CC(=O)CC[C@]4(C)[C@H]3CC[C@@]21C | inactive | inactive | inactive | – | – | inactive | – | inactive | – | – | – | – | 19.5 µM (active) | inactive | – | inactive | inactive | inactive | 23.7 µM (active) | –
CC[C@H](O)C(C[C@H](C)N(C)C)(c1ccccc1)c1ccccc1 | inactive | – | – | inactive | inactive | inactive | – | – | – | inactive | inactive | inactive | inactive | – | – | inactive | – | 44.1 µM (active) | 62.3 µM (active) | inactive
CCc1cc(OC)c(C[C@H](C)N)cc1OC | inactive | inactive | – | inactive | inactive | inactive | inactive | – | inactive | inactive | – | inactive | inactive | – | inactive | inactive | inactive | – | – | –
C[C@]12Cc3nonc3C[C@@H]1CC[C@@H]1[C@@H]2CC[C@@]2(C)[C@H]1CC[C@]2(C)O | inactive | inactive | – | – | – | inactive | – | inactive | inactive | – | – | inactive | 15.5 µM (active) | – | inactive | inactive | inactive | – | – | –
C=CCOC(Cn1ccnc1)c1ccc(Cl)cc1Cl (stereo unspecified) | inactive | inactive | – | inactive | inactive | inactive | inactive | inactive | inactive | inactive | – | inactive | – | inactive | inactive | inactive | inactive | inactive | inactive | –
CCOC(=O)C(c1c(O)c2ccccc2oc1=O)c1c(O)c2ccccc2oc1=O | inactive | inactive | inactive | inactive | inactive | inactive | inactive | inactive | inactive | inactive | inactive | inactive | inactive | inactive | – | inactive | inactive | inactive | – | –
Oc1ccc2[nH]cc(CCCCN3CC=C(c4ccccc4)CC3)c2c1 | – | inactive | – | – | – | inactive | – | – | inactive | 11.9 µM (active) | 15.5 µM (active) | – | 27.6 µM (active) | – | – | inactive | inactive | inactive | – | –
Clc1ccc(CO/N=C(\Cn2ccnc2)c2ccc(Cl)cc2Cl)c(Cl)c1 | – | – | – | – | – | – | – | – | inactive | 23.7 µM (active) | – | – | – | – | – | inactive | inactive | – | – | –
CC(C)=CCN1CC[C@@]2(C)c3cc(O)ccc3C[C@@H]1[C@@H]2C | inactive | inactive | – | – | inactive | inactive | – | inactive | inactive | inactive | inactive | inactive | – | – | inactive | inactive | inactive | inactive | – | –
Oc1ccc([C@H]2CNCc3c2ccc(O)c3O)cc1O | inactive | – | – | inactive | inactive | inactive | – | – | inactive | – | inactive | – | inactive | inactive | – | inactive | inactive | inactive | – | –
CCC(OC(C)=O)C(CC(C)NC)(c1ccccc1)c1ccccc1 (stereo unspecified) | – | – | 27.6 µM (active) | 35.9 µM (active) | inactive | – | – | – | – | 43.7 µM (active) | 35.9 µM (active) | 39 µM (active) | 28.5 µM (active) | 27.6 µM (active) | – | inactive | – | 31 µM (active) | 31 µM (active) | –
Cc1nnc2n1-c1sc(CCc3ccc(CC(C)C)cc3)cc1C(c1ccccc1Cl)=NC2C (stereo unspecified) | – | – | – | – | – | – | – | – | – | 23.7 µM (active) | 11 µM (active) | – | 21.9 µM (active) | – | – | inactive | inactive | – | – | 26.6 µM (active)
COc1cc(CC(C)N)c(OC)cc1Br (stereo unspecified) | – | inactive | – | – | – | inactive | – | – | – | – | – | inactive | – | – | 17.9 µM (active) | – | inactive | – | 44.9 µM (active) | inactive

Reference: PubChem BioAssay (NCATS)
